# Tests used:
# Assay in all cases: DAPPL (digital affinity profiling via proximity ligation, sequencing); 10 mM Tris-HCl pH 7.5, 50 mM NaCl, 1 mM DTT, 4% glycerol, room temperature, 30 min; GST-TFs on glutathione beads, 16-mer random dsDNA library, 0.1% formaldehyde crosslink after washing; high values mean tight binding
# Details in all cases: protein: recombinant; tags: N-terminal GST; dsDNA, one strand shown
# [1] = target: T1, ERF (Homo sapiens, UniProt P50548 1-548)
# T1 sequence: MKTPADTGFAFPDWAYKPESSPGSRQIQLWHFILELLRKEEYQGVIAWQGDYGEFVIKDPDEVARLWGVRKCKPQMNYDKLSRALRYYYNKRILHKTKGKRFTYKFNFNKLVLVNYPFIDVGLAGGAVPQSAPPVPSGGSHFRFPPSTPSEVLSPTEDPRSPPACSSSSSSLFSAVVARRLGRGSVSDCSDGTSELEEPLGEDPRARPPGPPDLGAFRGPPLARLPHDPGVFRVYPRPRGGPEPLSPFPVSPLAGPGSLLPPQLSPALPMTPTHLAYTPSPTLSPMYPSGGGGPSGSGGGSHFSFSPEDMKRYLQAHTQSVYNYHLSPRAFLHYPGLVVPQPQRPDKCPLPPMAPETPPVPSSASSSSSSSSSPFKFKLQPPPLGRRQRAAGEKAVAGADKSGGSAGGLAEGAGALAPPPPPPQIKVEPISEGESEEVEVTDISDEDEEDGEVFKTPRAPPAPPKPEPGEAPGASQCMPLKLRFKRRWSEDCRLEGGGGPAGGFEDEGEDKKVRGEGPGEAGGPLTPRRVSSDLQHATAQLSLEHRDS
# How it was run: (§1)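 Binding signal is given per hexamer as its read frequency for a factor divided by its frequency in the tag-only sample. GST-fused human transcription factors were expressed in yeast, captured on glutathione beads, barcoded with DNA and pooled with that sample, then incubated with 200 nmole of a 16-mer random double-stranded DNA library in Tris/NaCl/DTT/glycerol buffer for 30 min at room temperature. The pools were then washed, crosslinked, proximity-ligated, amplified by PCR and sequenced on an Illumina NextSeq500.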
# [2] = target: T2, ETV3L (Homo sapiens, UniProt Q6ZN32 1-361)
# T2 sequence: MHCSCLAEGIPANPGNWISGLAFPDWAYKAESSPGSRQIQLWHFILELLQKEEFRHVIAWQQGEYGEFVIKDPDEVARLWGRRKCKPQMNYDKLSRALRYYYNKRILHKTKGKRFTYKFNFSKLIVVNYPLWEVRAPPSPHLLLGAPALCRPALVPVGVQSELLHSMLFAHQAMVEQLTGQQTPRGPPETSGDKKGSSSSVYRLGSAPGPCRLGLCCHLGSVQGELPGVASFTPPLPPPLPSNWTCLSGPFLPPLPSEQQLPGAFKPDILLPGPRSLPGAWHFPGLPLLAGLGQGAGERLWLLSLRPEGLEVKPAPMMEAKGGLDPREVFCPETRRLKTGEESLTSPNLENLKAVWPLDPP
# How it was run: as §1
# [3] = target: T3, ETS2 (Homo sapiens, UniProt P15036 1-469)
# T3 sequence: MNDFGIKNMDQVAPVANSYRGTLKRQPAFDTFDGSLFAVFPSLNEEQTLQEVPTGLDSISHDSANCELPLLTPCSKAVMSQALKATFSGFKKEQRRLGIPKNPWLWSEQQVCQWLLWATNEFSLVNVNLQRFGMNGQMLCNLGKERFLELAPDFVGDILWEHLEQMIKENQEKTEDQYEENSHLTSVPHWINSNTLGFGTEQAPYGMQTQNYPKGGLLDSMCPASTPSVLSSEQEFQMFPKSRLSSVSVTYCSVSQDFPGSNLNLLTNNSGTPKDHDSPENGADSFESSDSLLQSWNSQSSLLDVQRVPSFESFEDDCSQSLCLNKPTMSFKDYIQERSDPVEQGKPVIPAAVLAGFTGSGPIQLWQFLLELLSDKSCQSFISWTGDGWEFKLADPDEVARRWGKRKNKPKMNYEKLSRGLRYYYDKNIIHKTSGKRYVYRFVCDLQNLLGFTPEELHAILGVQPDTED
# How it was run: as §1
# [4] = target: T4, SPDEF (Homo sapiens, UniProt O95238 1-335)
# T4 sequence: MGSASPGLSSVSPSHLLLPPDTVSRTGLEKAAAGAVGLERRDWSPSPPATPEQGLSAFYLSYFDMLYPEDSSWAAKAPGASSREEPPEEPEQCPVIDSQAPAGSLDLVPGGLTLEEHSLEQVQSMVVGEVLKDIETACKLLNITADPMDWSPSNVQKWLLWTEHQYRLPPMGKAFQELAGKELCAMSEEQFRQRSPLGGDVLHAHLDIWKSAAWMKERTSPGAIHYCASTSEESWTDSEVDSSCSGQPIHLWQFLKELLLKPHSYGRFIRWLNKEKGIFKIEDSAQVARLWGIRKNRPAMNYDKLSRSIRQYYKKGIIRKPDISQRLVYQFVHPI
# How it was run: as §1
# [5] = target: T5, ETV7 (Homo sapiens, UniProt Q9Y603 1-341)
# T5 sequence: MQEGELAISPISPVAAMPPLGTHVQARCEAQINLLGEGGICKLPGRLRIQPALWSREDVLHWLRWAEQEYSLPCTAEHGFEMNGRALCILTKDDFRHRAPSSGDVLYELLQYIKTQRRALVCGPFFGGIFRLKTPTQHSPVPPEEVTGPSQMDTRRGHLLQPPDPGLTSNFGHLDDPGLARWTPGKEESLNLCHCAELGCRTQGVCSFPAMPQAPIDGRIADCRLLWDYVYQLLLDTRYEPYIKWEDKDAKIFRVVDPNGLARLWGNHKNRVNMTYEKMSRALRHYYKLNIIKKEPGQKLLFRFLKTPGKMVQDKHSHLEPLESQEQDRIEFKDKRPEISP
# How it was run: as §1
# [6] = target: T6, ELF5 (Homo sapiens, UniProt Q9UKW6-2 1-255)
# T6 sequence: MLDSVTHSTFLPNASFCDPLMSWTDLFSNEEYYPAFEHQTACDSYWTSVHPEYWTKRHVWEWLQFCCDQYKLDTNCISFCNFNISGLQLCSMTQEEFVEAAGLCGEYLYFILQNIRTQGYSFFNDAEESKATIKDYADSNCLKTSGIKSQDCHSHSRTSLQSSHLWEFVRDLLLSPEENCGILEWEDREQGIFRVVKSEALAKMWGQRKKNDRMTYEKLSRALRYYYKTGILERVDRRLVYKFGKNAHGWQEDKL
# How it was run: as §1
# [7] = target: T7, ETV3 (Homo sapiens, UniProt P41162-2 1-143)
# T7 sequence: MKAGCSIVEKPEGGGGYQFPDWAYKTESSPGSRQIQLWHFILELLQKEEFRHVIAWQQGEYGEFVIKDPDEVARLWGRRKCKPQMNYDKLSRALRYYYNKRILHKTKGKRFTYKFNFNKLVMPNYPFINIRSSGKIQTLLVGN
# How it was run: as §1
# [8] = target: ETV6 (Homo sapiens, UniProt P41212 1-452)
# How it was run: as §1
# Chain of ETV6 (P41212 whole entry): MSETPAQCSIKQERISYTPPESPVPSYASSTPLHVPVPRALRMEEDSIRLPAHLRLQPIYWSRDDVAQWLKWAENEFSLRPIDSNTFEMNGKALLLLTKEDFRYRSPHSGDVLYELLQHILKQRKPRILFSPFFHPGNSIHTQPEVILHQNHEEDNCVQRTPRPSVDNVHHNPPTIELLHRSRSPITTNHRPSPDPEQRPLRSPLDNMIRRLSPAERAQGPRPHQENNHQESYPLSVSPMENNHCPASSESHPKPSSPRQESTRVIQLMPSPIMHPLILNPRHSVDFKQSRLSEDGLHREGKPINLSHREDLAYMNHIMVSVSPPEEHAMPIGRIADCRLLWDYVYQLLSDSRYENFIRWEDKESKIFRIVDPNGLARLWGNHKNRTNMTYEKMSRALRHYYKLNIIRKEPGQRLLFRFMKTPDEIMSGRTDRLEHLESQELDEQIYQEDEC
Sequence,binding signal [1],binding signal [2],binding signal [3],binding signal [4],binding signal [5],binding signal [6],binding signal [7],binding signal [8]
AATAAA,"1.29 fold enrichment (6-mer frequency, TF over GST control)","1.29 fold enrichment (6-mer frequency, TF over GST control)","1.31 fold enrichment (6-mer frequency, TF over GST control)","1.22 fold enrichment (6-mer frequency, TF over GST control)","1.24 fold enrichment (6-mer frequency, TF over GST control)","1.2 fold enrichment (6-mer frequency, TF over GST control)","1.18 fold enrichment (6-mer frequency, TF over GST control)","1.34 fold enrichment (6-mer frequency, TF over GST control)"
ATGGAT,"1.09 fold enrichment (6-mer frequency, TF over GST control)","1.16 fold enrichment (6-mer frequency, TF over GST control)","1.09 fold enrichment (6-mer frequency, TF over GST control)","1.01 fold enrichment (6-mer frequency, TF over GST control)","1.16 fold enrichment (6-mer frequency, TF over GST control)","1.06 fold enrichment (6-mer frequency, TF over GST control)","1.11 fold enrichment (6-mer frequency, TF over GST control)","1.09 fold enrichment (6-mer frequency, TF over GST control)"
TTAAAA,"1.3 fold enrichment (6-mer frequency, TF over GST control)","1.27 fold enrichment (6-mer frequency, TF over GST control)","1.17 fold enrichment (6-mer frequency, TF over GST control)","1.15 fold enrichment (6-mer frequency, TF over GST control)","1.26 fold enrichment (6-mer frequency, TF over GST control)","1.11 fold enrichment (6-mer frequency, TF over GST control)","1.17 fold enrichment (6-mer frequency, TF over GST control)","1.19 fold enrichment (6-mer frequency, TF over GST control)"
CTTGCC,"1.33 fold enrichment (6-mer frequency, TF over GST control)","1.31 fold enrichment (6-mer frequency, TF over GST control)","1.3 fold enrichment (6-mer frequency, TF over GST control)","1.44 fold enrichment (6-mer frequency, TF over GST control)","1.54 fold enrichment (6-mer frequency, TF over GST control)","1.29 fold enrichment (6-mer frequency, TF over GST control)","1.33 fold enrichment (6-mer frequency, TF over GST control)","1.08 fold enrichment (6-mer frequency, TF over GST control)"
TACGAC,"1.18 fold enrichment (6-mer frequency, TF over GST control)","1.22 fold enrichment (6-mer frequency, TF over GST control)","1.27 fold enrichment (6-mer frequency, TF over GST control)","1.48 fold enrichment (6-mer frequency, TF over GST control)","1.18 fold enrichment (6-mer frequency, TF over GST control)","1.29 fold enrichment (6-mer frequency, TF over GST control)","1.33 fold enrichment (6-mer frequency, TF over GST control)","1.29 fold enrichment (6-mer frequency, TF over GST control)"
GTGCTT,"1.26 fold enrichment (6-mer frequency, TF over GST control)","1.14 fold enrichment (6-mer frequency, TF over GST control)","1.25 fold enrichment (6-mer frequency, TF over GST control)","1.37 fold enrichment (6-mer frequency, TF over GST control)","1.3 fold enrichment (6-mer frequency, TF over GST control)","1.41 fold enrichment (6-mer frequency, TF over GST control)","1.3 fold enrichment (6-mer frequency, TF over GST control)","1.37 fold enrichment (6-mer frequency, TF over GST control)"
GCCTTG,"1.16 fold enrichment (6-mer frequency, TF over GST control)","1.34 fold enrichment (6-mer frequency, TF over GST control)","1.25 fold enrichment (6-mer frequency, TF over GST control)","1.13 fold enrichment (6-mer frequency, TF over GST control)","1.3 fold enrichment (6-mer frequency, TF over GST control)","1.17 fold enrichment (6-mer frequency, TF over GST control)","1.14 fold enrichment (6-mer frequency, TF over GST control)","1.16 fold enrichment (6-mer frequency, TF over GST control)"
TGTTAA,"1.19 fold enrichment (6-mer frequency, TF over GST control)","1.14 fold enrichment (6-mer frequency, TF over GST control)","1.11 fold enrichment (6-mer frequency, TF over GST control)","1.09 fold enrichment (6-mer frequency, TF over GST control)","1.1 fold enrichment (6-mer frequency, TF over GST control)","1.13 fold enrichment (6-mer frequency, TF over GST control)","1.16 fold enrichment (6-mer frequency, TF over GST control)","1.16 fold enrichment (6-mer frequency, TF over GST control)"
ATATCG,"1.23 fold enrichment (6-mer frequency, TF over GST control)","1.23 fold enrichment (6-mer frequency, TF over GST control)","1.17 fold enrichment (6-mer frequency, TF over GST control)","1.26 fold enrichment (6-mer frequency, TF over GST control)","1.16 fold enrichment (6-mer frequency, TF over GST control)","1.1 fold enrichment (6-mer frequency, TF over GST control)","1.14 fold enrichment (6-mer frequency, TF over GST control)","1.09 fold enrichment (6-mer frequency, TF over GST control)"
CTCCGG,"1.56 fold enrichment (6-mer frequency, TF over GST control)","1.61 fold enrichment (6-mer frequency, TF over GST control)","1.6 fold enrichment (6-mer frequency, TF over GST control)","1.89 fold enrichment (6-mer frequency, TF over GST control)","1.32 fold enrichment (6-mer frequency, TF over GST control)","1.58 fold enrichment (6-mer frequency, TF over GST control)","1.62 fold enrichment (6-mer frequency, TF over GST control)","1.56 fold enrichment (6-mer frequency, TF over GST control)"
GATTCC,"1.15 fold enrichment (6-mer frequency, TF over GST control)","1.22 fold enrichment (6-mer frequency, TF over GST control)","1.14 fold enrichment (6-mer frequency, TF over GST control)","1.29 fold enrichment (6-mer frequency, TF over GST control)","1.11 fold enrichment (6-mer frequency, TF over GST control)","1.21 fold enrichment (6-mer frequency, TF over GST control)","1.24 fold enrichment (6-mer frequency, TF over GST control)","1.14 fold enrichment (6-mer frequency, TF over GST control)"
AACAAA,"1.2 fold enrichment (6-mer frequency, TF over GST control)","1.14 fold enrichment (6-mer frequency, TF over GST control)","1.22 fold enrichment (6-mer frequency, TF over GST control)","1.11 fold enrichment (6-mer frequency, TF over GST control)","1.13 fold enrichment (6-mer frequency, TF over GST control)","1.16 fold enrichment (6-mer frequency, TF over GST control)","1.15 fold enrichment (6-mer frequency, TF over GST control)","1.18 fold enrichment (6-mer frequency, TF over GST control)"
CTCCTT,"1.86 fold enrichment (6-mer frequency, TF over GST control)","1.76 fold enrichment (6-mer frequency, TF over GST control)","1.76 fold enrichment (6-mer frequency, TF over GST control)","1.64 fold enrichment (6-mer frequency, TF over GST control)","1.75 fold enrichment (6-mer frequency, TF over GST control)","1.89 fold enrichment (6-mer frequency, TF over GST control)","1.95 fold enrichment (6-mer frequency, TF over GST control)","1.76 fold enrichment (6-mer frequency, TF over GST control)"
CTTGGA,"1.12 fold enrichment (6-mer frequency, TF over GST control)","1.11 fold enrichment (6-mer frequency, TF over GST control)","1.14 fold enrichment (6-mer frequency, TF over GST control)","1.22 fold enrichment (6-mer frequency, TF over GST control)","1.14 fold enrichment (6-mer frequency, TF over GST control)","1.09 fold enrichment (6-mer frequency, TF over GST control)","1.08 fold enrichment (6-mer frequency, TF over GST control)","1.03 fold enrichment (6-mer frequency, TF over GST control)"
ATCCCC,"1.43 fold enrichment (6-mer frequency, TF over GST control)","1.41 fold enrichment (6-mer frequency, TF over GST control)","1.29 fold enrichment (6-mer frequency, TF over GST control)","1.41 fold enrichment (6-mer frequency, TF over GST control)","1.3 fold enrichment (6-mer frequency, TF over GST control)","1.46 fold enrichment (6-mer frequency, TF over GST control)","1.35 fold enrichment (6-mer frequency, TF over GST control)","1.29 fold enrichment (6-mer frequency, TF over GST control)"
